Values joined by “and” are separate entries in the source; they are usually repeats but may differ in a detail not shown here. Identical values can stand only once. About 2,000 (36%) of roughly 5,500 compounds were called active. Not shown: some 18% with an inconclusive outcome. Rule as the data show it: active = normalized growth mostly below about 0.91 (no sharp cut-off); inconclusive = no clear call, values can overlap the other calls; inactive = mostly above about 0.92. This is one part of the list.
Assay: chemical genetic growth profiling, strain panel (AID 1159580);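 also: tested at 20 µM; growth read once vehicle control cultures reached saturation at 30 °C; 1 = growth at the plate median or of vehicle wells; lower values mean less growth of the strain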
Settings: growth OD

Measured: normalized growth

CC[C@H]1OC(=O)[C@H](C)[C@@H](O[C@H]2C[C@@](C)(OC)[C@@H](O)[C@H](C)O2)[C@H](C)[C@@H](O[C@@H]2O[C@H](C)C[C@H](N(C)C)[C@H]2O)[C@](C)(O)C[C@@H](C)CN(C)[C@H](C)[C@@H](O)[C@]1(C)O
inactive: S. cerevisiae deletion strains, locus YAL013W, strain DEP1, stronger effect = lower value 0.993 | S. cerevisiae deletion strains, locus YBR021W, strain FUR4, stronger effect = lower value 0.96 | S. cerevisiae deletion strains, locus YBR229C, strain ROT2, stronger effect = lower value 0.988 | S. cerevisiae deletion strains, locus YCL029C, strain bik1, stronger effect = lower value 0.962 | S. cerevisiae deletion strains, locus YDL035C, strain GPR1, stronger effect = lower value 0.969 | S. cerevisiae deletion strains, locus YDL074C, strain BRE1, stronger effect = lower value 1.01 | S. cerevisiae deletion strains, locus YDL101C, strain DUN1, stronger effect = lower value 0.987 | S. cerevisiae deletion strains, locus YDL134C, strain PPH21, stronger effect = lower value 0.993 | S. cerevisiae deletion strains, locus YDL185W, strain tfp1, stronger effect = lower value 0.962 | S. cerevisiae deletion strains, locus YDL192W, strain arf1, stronger effect = lower value 0.96 | S. cerevisiae deletion strains, locus YDR101C, strain arx1, stronger effect = lower value 0.972 | S. cerevisiae deletion strains, locus YDR150W, strain NUM1, stronger effect = lower value 1 | S. cerevisiae deletion strains, locus YDR162C, strain NBP2, stronger effect = lower value 1.01 | S. cerevisiae deletion strains, locus YDR318W, strain mcm21, stronger effect = lower value 0.948 | S. cerevisiae deletion strains, locus YDR388W, stronger effect = lower value 0.978 | S. cerevisiae deletion strains, locus YDR502C, strain sam2, stronger effect = lower value 0.984 | S. cerevisiae deletion strains, locus YEL061C, strain CIN8, stronger effect = lower value 0.996 | S. cerevisiae deletion strains, locus YER110C, stronger effect = lower value 0.972 | S. cerevisiae deletion strains, locus YER155C, strain BEM2, stronger effect = lower value 0.991 | S. cerevisiae deletion strains, locus YER167W, strain BCK2, stronger effect = lower value 0.964 | S. cerevisiae deletion strains, locus YGL078C, strain dbp3, stronger effect = lower value 0.979 | S. cerevisiae deletion strains, locus YGL086W, strain mad1, stronger effect = lower value 0.951 | S. cerevisiae deletion strains, locus YGL248W, strain PDE1, stronger effect = lower value 0.992 | S. cerevisiae deletion strains, locus YGR078C, strain PAC10, stronger effect = lower value 1.02 | S. cerevisiae deletion strains, locus YGR135W, strain pre9, stronger effect = lower value 0.986 | S. cerevisiae deletion strains, locus YGR229C, strain SMI1, stronger effect = lower value 0.988 | S. cerevisiae deletion strains, locus YGR252W, strain gcn5, stronger effect = lower value 0.876 | S. cerevisiae deletion strains, locus YHR030C, strain SLT2, stronger effect = lower value 0.988 and 0.962 | S. cerevisiae deletion strains, locus YHR079C, strain IRE1 (second series), stronger effect = lower value 0.965 | S. cerevisiae deletion strains, locus YHR079C, strain IRE1, stronger effect = lower value 0.965 | S. cerevisiae deletion strains, locus YHR094C, strain hxt1, stronger effect = lower value 0.969 | S. cerevisiae deletion strains, locus YHR129C, strain ARP1, stronger effect = lower value 0.996 | S. cerevisiae deletion strains, locus YHR200W, strain rpn10, stronger effect = lower value 0.977 | S. cerevisiae deletion strains, locus YIL066C, strain RNR3, stronger effect = lower value 0.987 | S. cerevisiae deletion strains, locus YIL073C, strain SPO22, stronger effect = lower value 0.895 | S. cerevisiae deletion strains, locus YIL125W, strain kgd1, stronger effect = lower value 0.983 | S. cerevisiae deletion strains, locus YIR030C, strain dcg1, stronger effect = lower value 0.975 | S. cerevisiae deletion strains, locus YJL095W, strain BCK1, stronger effect = lower value 1.03 and 0.999 | S. cerevisiae deletion strains, locus YJL134W, strain LCB3, stronger effect = lower value 0.992 | S. cerevisiae deletion strains, locus YJL168C, strain set2, stronger effect = lower value 0.979 | S. cerevisiae deletion strains, locus YJL187C, strain SWE1 (second series), stronger effect = lower value 0.993 | S. cerevisiae deletion strains, locus YJR043C, strain POL32, stronger effect = lower value 0.966 | S. cerevisiae deletion strains, locus YJR066W, strain TOR1, stronger effect = lower value 0.956 | S. cerevisiae deletion strains, locus YJR075W, strain HOC1, stronger effect = lower value 1 | S. cerevisiae deletion strains, locus YKL009W, strain mrt4, stronger effect = lower value 0.992 | S. cerevisiae deletion strains, locus YKL068W, stronger effect = lower value 0.995 | S. cerevisiae deletion strains, locus YKL085W, strain MDH1 (second series), stronger effect = lower value 0.974 | S. cerevisiae deletion strains, locus YKL085W, strain MDH1, stronger effect = lower value 0.974 | S. cerevisiae deletion strains, locus YKL190W, strain CNB1, stronger effect = lower value 0.996 | S. cerevisiae deletion strains, locus YKR001C, strain vps1, stronger effect = lower value 0.961 | S. cerevisiae deletion strains, locus YLR039C, strain RIC1, stronger effect = lower value 0.965 | S. cerevisiae deletion strains, locus YLR058C, strain SHM2, stronger effect = lower value 0.992 | S. cerevisiae deletion strains, locus YLR102C, strain apc9, stronger effect = lower value 0.976 | S. cerevisiae deletion strains, locus YLR113W, strain HOG1, stronger effect = lower value 0.986 | S. cerevisiae deletion strains, locus YLR262C, strain YPT6, stronger effect = lower value 0.999 | S. cerevisiae deletion strains, locus YLR268W, strain sec22, stronger effect = lower value 0.994 | S. cerevisiae deletion strains, locus YLR330W, strain CHS5, stronger effect = lower value 0.991 | S. cerevisiae deletion strains, locus YLR342W, strain FKS1 (second series), stronger effect = lower value 0.963 | S. cerevisiae deletion strains, locus YLR371W, strain rom2, stronger effect = lower value 0.964 | S. cerevisiae deletion strains, locus YLR418C, strain cdc73, stronger effect = lower value 1.03 | S. cerevisiae deletion strains, locus YML016C, strain PPZ1, stronger effect = lower value 0.991 | S. cerevisiae deletion strains, locus YML032C, strain rad52, stronger effect = lower value 0.942 | S. cerevisiae deletion strains, locus YML124C, strain tub3, stronger effect = lower value 0.984 | S. cerevisiae deletion strains, locus YMR078C, strain ctf18, stronger effect = lower value 0.964 | S. cerevisiae deletion strains, locus YMR223W, strain ubp8, stronger effect = lower value 0.949 | S. cerevisiae deletion strains, locus YMR263W, strain SAP30, stronger effect = lower value 1 | S. cerevisiae deletion strains, locus YMR307W, strain GAS1, stronger effect = lower value 0.788 | S. cerevisiae deletion strains, locus YNL067W, strain RPL9B, stronger effect = lower value 1.01 | S. cerevisiae deletion strains, locus YNL128W, strain TEP1, stronger effect = lower value 1 | S. cerevisiae deletion strains, locus YNL153C, strain GIM3, stronger effect = lower value 1.03 | S. cerevisiae deletion strains, locus YNL183C, strain NPR1, stronger effect = lower value 0.92 | S. cerevisiae deletion strains, locus YNL233W, strain BNI4, stronger effect = lower value 1.01 | S. cerevisiae deletion strains, locus YNL250W, strain rad50, stronger effect = lower value 0.978 | S. cerevisiae deletion strains, locus YNL271C, strain bni1, stronger effect = lower value 0.976 | S. cerevisiae deletion strains, locus YNL298W, strain CLA4, stronger effect = lower value 0.972 | S. cerevisiae deletion strains, locus YNL307C, strain MCK1, stronger effect = lower value 0.945 | S. cerevisiae deletion strains, locus YNL322C, strain KRE1, stronger effect = lower value 0.995 | S. cerevisiae deletion strains, locus YNR052C, strain pop2, stronger effect = lower value 0.957 | S. cerevisiae deletion strains, locus YOL006C, strain TOP1, stronger effect = lower value 0.951 | S. cerevisiae deletion strains, locus YOL012C, strain htz1 1.44 | S. cerevisiae deletion strains, locus YOL147C, strain pex11, stronger effect = lower value 0.981 | S. cerevisiae deletion strains, locus YOR061W, strain CKA2, stronger effect = lower value 0.972 | S. cerevisiae deletion strains, locus YOR069W, strain VPS5, stronger effect = lower value 0.989 | S. cerevisiae deletion strains, locus YOR136W, strain idh2, stronger effect = lower value 0.969 | S. cerevisiae deletion strains, locus YOR144C, strain elg1, stronger effect = lower value 0.976 | S. cerevisiae deletion strains, locus YOR184W, strain ser1, stronger effect = lower value 0.973 | S. cerevisiae deletion strains, locus YOR231W, strain MKK1, stronger effect = lower value 0.968 | S. cerevisiae deletion strains, locus YOR316C, strain cot1, stronger effect = lower value 0.978 | S. cerevisiae deletion strains, locus YPL055C, strain LGE1, stronger effect = lower value 1.01 | S. cerevisiae deletion strains, locus YPL241C, strain CIN2, stronger effect = lower value 0.994 | S. cerevisiae deletion strains, locus YPL256C, strain CLN2, stronger effect = lower value 0.963 | S. cerevisiae deletion strains, locus YPR119W, strain clb2, stronger effect = lower value 0.981 | S. cerevisiae deletion strains, locus YPR141C, strain kar3, stronger effect = lower value 0.98 | S. cerevisiae deletion strains, locus YPR163C, strain tif3, stronger effect = lower value 0.974 | S. cerevisiae deletion strains, locus YPR167C, strain met16, stronger effect = lower value 0.984 | S. cerevisiae deletion strains, strain wtn01, stronger effect = lower value 0.978 | S. cerevisiae strains, strain wild type, stronger effect = lower value 0.982

Source: PubChem BioAssay AID1159580 (chemical genetic matrix, 2015)
